Structures are written as SMILES. The campaign covered roughly 310,000 compounds. About 14,000 (4.5%) showed an effect of 50% or more. Effects have a minus sign here. The sample holds strong results, similar compounds and a random draw of the others, so the mix is not that of the screen.
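Also: peak tail current of the secondary pulse compared with the same well before compound.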

In this experiment the target is human ether-à-go-go-related gene (hERG) potassium channel (human, UniProt Q12809). The experiment in a line: primary screen, population patch clamp on CHO cells stably expressing hERG; higher = less effect of the substance.
human ether-à-go-go-related gene (hERG) potassium channel, sequence (Q12809 whole entry, looked up): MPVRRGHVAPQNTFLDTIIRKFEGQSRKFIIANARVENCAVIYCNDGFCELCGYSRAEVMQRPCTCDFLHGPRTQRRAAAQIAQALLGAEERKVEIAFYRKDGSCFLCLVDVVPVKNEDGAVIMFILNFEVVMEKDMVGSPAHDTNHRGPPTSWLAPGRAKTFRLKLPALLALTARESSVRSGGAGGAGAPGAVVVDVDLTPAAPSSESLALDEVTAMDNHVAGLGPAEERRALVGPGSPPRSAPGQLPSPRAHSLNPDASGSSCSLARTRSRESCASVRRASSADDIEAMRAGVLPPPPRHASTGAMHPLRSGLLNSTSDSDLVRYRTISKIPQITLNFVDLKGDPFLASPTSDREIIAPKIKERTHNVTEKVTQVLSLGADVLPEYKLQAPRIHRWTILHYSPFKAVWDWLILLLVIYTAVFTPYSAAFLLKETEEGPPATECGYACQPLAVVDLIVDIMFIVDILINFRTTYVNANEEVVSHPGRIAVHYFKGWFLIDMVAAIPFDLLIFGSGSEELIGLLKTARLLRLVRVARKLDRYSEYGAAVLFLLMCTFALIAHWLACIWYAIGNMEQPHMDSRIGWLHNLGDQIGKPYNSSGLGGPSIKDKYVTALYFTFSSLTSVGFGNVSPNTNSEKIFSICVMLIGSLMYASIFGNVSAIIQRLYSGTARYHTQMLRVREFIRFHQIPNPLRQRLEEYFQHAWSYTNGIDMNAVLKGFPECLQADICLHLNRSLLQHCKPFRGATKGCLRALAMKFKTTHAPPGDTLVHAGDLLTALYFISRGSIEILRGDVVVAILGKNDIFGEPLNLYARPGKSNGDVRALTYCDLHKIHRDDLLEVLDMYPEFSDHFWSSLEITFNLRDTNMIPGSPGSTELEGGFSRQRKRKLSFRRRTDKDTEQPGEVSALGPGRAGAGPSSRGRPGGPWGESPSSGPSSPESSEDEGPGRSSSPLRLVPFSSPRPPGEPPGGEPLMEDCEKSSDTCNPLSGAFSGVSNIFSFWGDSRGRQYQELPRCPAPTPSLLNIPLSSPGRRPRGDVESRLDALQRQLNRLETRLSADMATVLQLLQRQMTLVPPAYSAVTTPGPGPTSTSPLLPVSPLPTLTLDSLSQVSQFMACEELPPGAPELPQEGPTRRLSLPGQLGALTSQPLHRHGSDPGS
For `COc1cc(OC)cc(C(=O)NNC(=O)Cc2ccc(OC)c(S(=O)(=O)N3CCOCC3)c2)c1`, the “hERG current change (%, negative = inhibition) at 10uM” value was -1.89%.

As to `COc1cccc(NC(=O)C2CC2)c1`, the “hERG current change (%, negative = inhibition) at 10uM” value worked out at 2.97%.

For the compound `Cc1ccccc1-n1c(SCC(=O)NCc2cccs2)nc2ccccc2c1=O`, the “hERG current change (%, negative = inhibition) at 10uM” value is -17.4%.

For `CCN(CCCNC(=O)CC(C(=O)N1CCc2ccccc21)n1ccnc1)c1ccccc1` (stereo not shown), the “hERG current change (%, negative = inhibition) at 10uM” value is -45.6%.

As to `Cc1ccc(OCC(=O)NCC(=O)Nc2ccc(F)c(F)c2F)c([N+](=O)[O-])n1`, the “hERG current change (%, negative = inhibition) at 10uM” value is -34.4%.

As to `CCc1ccc2oc(-c3cc(N=Cc4cccc(OC)c4O)ccc3O)nc2c1`, the “hERG current change (%, negative = inhibition) at 10uM” value is given as 24.3%.

`c1ccc(CCn2c(SCc3ccccc3)nnc2-c2ccncc2)cc1`: the “hERG current change (%, negative = inhibition) at 10uM” value is -41.4%.

In the case of `O=C(NCc1ccco1)c1cc(-c2cccnc2)nc2ccc(Cl)cc12`, the “hERG current change (%, negative = inhibition) at 10uM” value was -36.3%.

As for `O=C1CN(CC(=O)Nc2ccc(Cl)cc2)CCN1`, the “hERG current change (%, negative = inhibition) at 10uM” value is listed as -4.87%.

Regarding `COc1cccc(CN2CC(C(=O)N(C)Cc3ccnc4ccccc34)CCC2=O)c1` (stereo not shown), the “hERG current change (%, negative = inhibition) at 10uM” value is recorded as -10.2%.

Consider `Cc1ccccc1CN1CCN(S(=O)(=O)c2ccc(Cl)s2)CC1`, for which the “hERG current change (%, negative = inhibition) at 10uM” value was 3.24%.

With `CC(C)c1cccc(C(C)C)c1NC(=S)Nc1cccc(Cl)c1`, the “hERG current change (%, negative = inhibition) at 10uM” value was 5.01%.

For `CC1(OC(=O)C2CCCC2)C(=O)C=C2C=C(c3ccsc3)N(C3CCCC3)C=C2C1=O` (stereo not shown), the “hERG current change (%, negative = inhibition) at 10uM” value is reported as -64.7%.

With `O=S(=O)(c1ccccc1)c1nc(NCc2ccccc2)sc1Cl`, the “hERG current change (%, negative = inhibition) at 10uM” value turned out to be -9.88%.

Take `Cc1ccc(C(=O)N2CCN(c3ncccn3)CC2)c(C)c1`: the “hERG current change (%, negative = inhibition) at 10uM” value is recorded as 12.1%.

As to `COc1ccc(/C=N/NC(=O)CNC(=O)C2COc3ccccc3O2)cc1OC` (stereo not shown), the “hERG current change (%, negative = inhibition) at 10uM” value was -15.7%.

`Cc1ccc(NC(=O)C[n+]2cc(-c3ccccc3)n3c2CCC3)c(C)c1.[Cl-]`: the “hERG current change (%, negative = inhibition) at 10uM” value is -9.62%.

For the compound `CCOC(=O)N1CCN(C(=O)c2ccc(NS(C)(=O)=O)cc2)CC1`, the “hERG current change (%, negative = inhibition) at 10uM” value is -5.65%.

Turning to `COc1ccc(C2=NN(C(=O)COC(=O)c3ccc(NC(=O)CC#N)cc3)C(c3ccco3)C2)cc1` (stereo not shown), the “hERG current change (%, negative = inhibition) at 10uM” value was 5.24%.

Consider `CC(=O)NC(Cc1cccc(F)c1)C(=O)NC1CCN(C(=O)c2ccc(C)cc2)CC1` (stereo not shown), for which the “hERG current change (%, negative = inhibition) at 10uM” value is recorded as 33%.

In the case of `CCn1c(SCC(=O)Nc2cccc(S(=O)(=O)N(C)c3ccccc3)c2)nnc1C1CC1`, the “hERG current change (%, negative = inhibition) at 10uM” value is reported as -44.1%.

Take `CCOC(=O)c1ccc(NC(=S)N(CCCN2CCCC(C)C2)Cc2cccs2)cc1` (stereo not shown): the “hERG current change (%, negative = inhibition) at 10uM” value was -76.3%.

As for `COc1ccc(S(=O)(=O)N2CCCC(N(C)CCc3ccccc3)C2)cc1OC` (stereo not shown), the “hERG current change (%, negative = inhibition) at 10uM” value is -66.5%.

With `Cc1ccc(CNC(=O)C2CC(c3cc(C(F)(F)F)cc(C(F)(F)F)c3)=NO2)o1` (stereo not shown), the “hERG current change (%, negative = inhibition) at 10uM” value was -12.1%.

As for `Cc1ccc(N2CC(C(=O)Nc3cccnc3)CC2=O)cc1` (stereo not shown), the “hERG current change (%, negative = inhibition) at 10uM” value was -9.42%.

As to `Cc1ccn2cc(CNC(=O)c3ccc(Br)o3)nc2c1`, the “hERG current change (%, negative = inhibition) at 10uM” value is recorded as -38.6%.

For `COc1ccccc1C(=O)Nc1ccc(S(=O)(=O)N2CCc3ccccc32)cc1`, the “hERG current change (%, negative = inhibition) at 10uM” value was -77%.

For `CCN(CC)S(=O)(=O)c1ccc(S(=O)(=O)N2CCN(C(=O)c3ccco3)CC2)cc1`, the “hERG current change (%, negative = inhibition) at 10uM” value was 4.56%.

`CC(C)CNS(=O)(=O)c1ccc(CCC(=O)N2CCN(Cc3ccc4c(c3)OCO4)CC2)cc1`: the “hERG current change (%, negative = inhibition) at 10uM” value is recorded as -54.4%.

With `CCN(CC)CCP(=O)(c1ccccc1)c1ccccc1`, the “hERG current change (%, negative = inhibition) at 10uM” value amounted to -15.2%.

As for `Cc1cccc(C(=O)NCCCN(C)CCCNC(=O)c2cccc(C)c2)c1`, the “hERG current change (%, negative = inhibition) at 10uM” value is recorded as -52.2%.

In the case of `O=C(NCCN1C(=O)S/C(=C/c2ccccc2)C1=O)C1CCCN1C(=O)c1cccs1` (stereo not shown), the “hERG current change (%, negative = inhibition) at 10uM” value was -26.9%.

For the compound `CC1(C)Cc2c(sc3c2C2=NCCN2C=N3)CS1.Cl`, the “hERG current change (%, negative = inhibition) at 10uM” value is recorded as -16.3%.

Regarding `COc1ccc(-n2nnnc2SC(C)C(N)=O)cc1` (stereo not shown), the “hERG current change (%, negative = inhibition) at 10uM” value stood at 8.68%.

Turning to `Cc1ccc(C)c(S(=O)(=O)N2CCN(CC(=O)Nc3sccc3C#N)CC2)c1`, the “hERG current change (%, negative = inhibition) at 10uM” value is listed as -57.7%.

For the compound `Cc1ccc(C(=O)NC2CCN(S(=O)(=O)c3ccc(F)cc3)CC2)cc1`, the “hERG current change (%, negative = inhibition) at 10uM” value amounted to 11.6%.

For the compound `O=C(c1ccccc1Br)N1CCN(c2ccccn2)CC1`, the “hERG current change (%, negative = inhibition) at 10uM” value is given as 9.41%.

As for `COc1cccc(CN2CCN(Cc3cc(OC)c(OC)cc3OC)CC2)c1.O=C(O)C(=O)O`, the “hERG current change (%, negative = inhibition) at 10uM” value worked out at -29.1%.

For the compound `CC(=O)Nc1ccc(S(=O)(=O)N(Cc2cccnc2)Cc2cc3ccccc3[nH]c2=O)cc1`, the “hERG current change (%, negative = inhibition) at 10uM” value was determined as 11.4%.

Take `O=C(CSc1nncn1-c1ccccc1)Nc1c(F)cccc1F`: the “hERG current change (%, negative = inhibition) at 10uM” value is 3.19%.

Regarding `Cc1ccc(-c2c[n+](CC(=O)c3ccc(Br)cc3)c3n2CCCCC3)cc1.[Br-]`, the “hERG current change (%, negative = inhibition) at 10uM” value is -61.4%.

As to `Clc1ncc(Cn2cccn2)s1`, the “hERG current change (%, negative = inhibition) at 10uM” value was 10.5%.

As for `CC(NC(=O)c1ccc(CS(C)(=O)=O)cc1)c1ccc(-n2ccnc2)cc1` (stereo not shown), the “hERG current change (%, negative = inhibition) at 10uM” value was found to be -1.32%.

For the origin of these results see article PMC4336329 (PLoS ONE, 2015).
